In PubChem BioAssay:

Legend:
[1] = system: Human papillomavirus type 1a protein E7 (residues 44-93); assay: small molecules binding HPV E7 44-93 – biochemical, small-molecule microarray, residues 44-93, 635 nm fluorescence, primary screen (AID 1108); details: fluorescence 635 nm, higher = more signal;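 also: E7 fragment applied at 1 µg/mL in TBST for 1 h at 4 C; score combines spot fluorescence with its signal to noise ratio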
[2] = hepatitis C replication reporter changes, two-sided – Huh7 cells, luciferase reporter, HCV replication inhibitor project, primary screen (AID 1109); details: Huh7 HCV replicon luciferase reporter, 48 h; higher = more signal;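 also: huh7 hepatoma cells harbouring a luciferase neomycin HCV replicon reporter; luciferase luminescence as measure of HCV replicon replication; test concentration not given here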
[3] = target: Left-right determination factor 2 (Homo sapiens) (UniProt O00292); assay: small molecules binding LEFTY2 protein – biochemical, small-molecule microarray, 635 nm fluorescence scan, primary screen (AID 1110); details: higher = more signal
[4] = target: Calmodulin-1 (Homo sapiens) (UniProt P0DP23); assay: small molecules binding calmodulin-1 with EGTA – biochemical, small-molecule microarray, Cy5-labelled CALM1, profiling panel (AID 1111); details: Cy5-CALM1 binding fluorescence, higher = more signal;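 also: labelled calmodulin applied in Tris saline Tween buffer holding calcium plus EGTA and DTT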
[5] = target: Calmodulin-1 (Homo sapiens) (UniProt P0DP23); assay: small molecules binding Ca-loaded calmodulin-1 – biochemical, small-molecule microarray, Cy5-labelled CALM1, plus calcium, artefact control for SMM control-protein annotation, profiling panel (AID 1112); details: Cy5-CALM1 binding fluorescence, higher = more signal;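 also: score merges spot fluorescence with signal to noise from triplicate slides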
[6] = probe aWnt5a binding to arrayed compounds – biochemical, biotinylated probe, 635/667 nm fluorescence, primary screen (AID 1113); details: small-molecule microarray, higher = more signal;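 also: score merges 667 nm fluorescence intensity with signal-to-noise per printed feature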
[7] = probe aShh binding to arrayed compounds – biochemical, biotinylated probe, 635/667 nm fluorescence, primary screen (AID 1114); details: small-molecule microarray, higher = more signal;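 also: probe is biotin-labelled aShh protein from a stem cell growth factor screen; measures binding of labelled protein to compounds printed on the slide; score merges feature fluorescence at 667 nm with signal-to-noise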
[8] = probe aNog binding to arrayed compounds – biochemical, biotinylated probe, 635/667 nm fluorescence, primary screen (AID 1115); details: small-molecule microarray, higher = more signal;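 also: probe is biotinylated aNog protein used at 0.15 µg/mL for 1 h at 4 C; z-score combines 667 nm fluorescence of each spot with its signal to noise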
[9] = target: Torsin-1A-interacting protein 1 (Homo sapiens) (UniProt Q5JTV8); assay: compound microarray binding of lysate hLAP1 – cell lysate, small-molecule microarray, COS7 lysate, 635/667 nm fluorescence, primary screen (AID 1116); details: 635 nm fluorescence, higher = more signal
[10] = target: Alpha-bungarotoxin (Bungarus multicinctus) (UniProt P60615); assay: compounds binding labelled alpha-BTX control protein – biochemical, small-molecule microarray, Alexa647 label, 635/667 nm fluorescence, artefact control for SMM control protein annotation, profiling panel (AID 1117); details: alpha-BTX-A647 binding fluorescence, higher = more signal
Alpha-bungarotoxin (Bungarus multicinctus), sequence (P60615 whole entry, looked up): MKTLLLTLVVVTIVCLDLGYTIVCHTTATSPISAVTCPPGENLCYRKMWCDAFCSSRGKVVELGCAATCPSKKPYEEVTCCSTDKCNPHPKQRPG

Torsin-1A-interacting protein 1 (Homo sapiens), sequence (Q5JTV8 whole entry, looked up): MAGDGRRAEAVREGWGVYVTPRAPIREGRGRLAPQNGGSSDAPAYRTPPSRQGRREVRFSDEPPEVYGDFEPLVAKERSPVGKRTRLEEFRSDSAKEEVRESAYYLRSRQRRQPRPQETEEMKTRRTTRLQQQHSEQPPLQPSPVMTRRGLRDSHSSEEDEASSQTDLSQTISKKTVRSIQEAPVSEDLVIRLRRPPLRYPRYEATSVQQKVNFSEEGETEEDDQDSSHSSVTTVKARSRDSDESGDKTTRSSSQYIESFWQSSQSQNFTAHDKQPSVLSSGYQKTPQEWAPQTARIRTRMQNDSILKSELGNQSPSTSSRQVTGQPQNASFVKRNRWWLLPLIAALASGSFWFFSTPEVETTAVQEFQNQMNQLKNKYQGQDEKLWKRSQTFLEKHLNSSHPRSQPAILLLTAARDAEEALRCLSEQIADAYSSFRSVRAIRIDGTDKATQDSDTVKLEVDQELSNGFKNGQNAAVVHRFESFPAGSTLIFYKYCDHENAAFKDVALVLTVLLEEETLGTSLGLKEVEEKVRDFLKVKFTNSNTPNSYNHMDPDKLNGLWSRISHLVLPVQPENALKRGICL
Left-right determination factor 2 (Homo sapiens), sequence (O00292 whole entry, looked up): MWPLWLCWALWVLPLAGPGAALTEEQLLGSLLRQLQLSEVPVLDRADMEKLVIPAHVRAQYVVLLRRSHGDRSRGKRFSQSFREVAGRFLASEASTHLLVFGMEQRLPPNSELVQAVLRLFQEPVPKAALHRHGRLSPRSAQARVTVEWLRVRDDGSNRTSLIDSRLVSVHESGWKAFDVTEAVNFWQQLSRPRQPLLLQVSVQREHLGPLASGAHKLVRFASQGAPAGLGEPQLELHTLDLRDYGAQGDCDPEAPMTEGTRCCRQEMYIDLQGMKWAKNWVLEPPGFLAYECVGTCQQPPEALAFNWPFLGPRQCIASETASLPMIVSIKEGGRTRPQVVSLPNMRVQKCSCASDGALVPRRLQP

SMILES	composite z-score [1]	z-score [2]	composite z-score [3]	composite z-score [4]	composite z-score [5]	composite z-score [6]	composite z-score [7]	composite z-score [8]	composite z-score [9]	composite z-score [10]
[N-]=[N+]=NCc1ccccc1[C@H]1OC(c2ccc(OCCCO)cc2)=N[C@@]1(CCS(=O)(=O)c1ccccc1)C(=O)NCCN1CCOCC1	1.49	-0.233	0.0744	1.39	0.593	0.143	-0.107	-0.612	1.06	1.3
Cc1ccc(S[C@]2(C(=O)NCc3ccccc3)CC(=O)N(Cc3ccccc3Cl)[C@@H]2c2ccc(CO)cc2)cc1	-0.0153	-2.79	-1.76	-0.272	0.273	-0.19	0.0858	0.308	-0.0706	-0.619
O=C1NC(=O)C2C1C=CC(C(O)C1CCCCC1)N2Nc1ccccn1 (stereo not given)	0.657	-0.442	0.372	0.5	0.469	-0.0478	0.321	0.69	-0.26	0.353
COc1cc(Cc2cc3c(c(CCc4ccccc4)n2)[Si](C(C)C)(C(C)C)O[C@H]3c2ccccc2)cc(OC)c1OC	-1.18	-2.37	0.151	-0.448	-0.425	-0.0107	-0.138	-0.0827	0.415	0.537
CCCCC(=C=CC[C@H](O)c1cccc(OCCO)c1)C[C@H](O)c1cc(Cl)cc(Cl)c1O	1.39	-1.59	-0.0526	0.154	-0.484	-0.096	-0.0626	0.422	0.839	0.645
Cc1ccc(S[C@]2(C(=O)NCC(C)C)CC(=O)N(C(C)C)[C@@H]2c2ccc(CO)cc2I)cc1	0.297	-0.98	-1.62	-1.21	0.0034	-0.112	-0.0035	-0.131	0.626	-0.659
COCCCNC(=O)[C@@]1(Cc2ccccc2I)c2ccccc2C(=O)N(Cc2ccccc2OC)[C@H]1c1ccc(CO)cc1	1.39	-2.08	-0.43	0.0345	0.0879	-0.248	-0.0146	-0.537	-0.013	0.101
COCCOC(=O)N1C(=O)[C@@]2(c3cc(C#CCNC(N)=O)ccc31)[C@H](C(=O)Nc1nc3ccccc3s1)[C@H]1C(=O)O[C@H](c3ccccc3)[C@H](c3ccccc3)N1[C@@H]2c1ccc(O)cc1	1.2	-1.21	0.23	0.68	0.575	-0.124	0.0483	-0.314	0.618	1.6
CC1CC/C=C\[C@H]2OC34C=CCN(CCN5CCOCC5)C(=O)[C@H]3N(C(CO)C(C)C)C(=O)[C@@H]4C2C(=O)O1 (stereo not given in full)	0.0179	-0.278	-0.0839	-0.388	-1.05	-0.105	0.0469	-0.126	-0.46	-0.157
CC(C)[Si](C#Cc1ccccc1)(O[C@H](c1ccccc1)c1cn(Cc2ccccc2)nn1)C(C)C	0.657	0.167	0.0441	-0.49	-1.67	-0.169	-0.138	-0.138	0.567	0.579
[N-]=[N+]=NCc1ccccc1[C@H]1OC(c2ccc(OCCCO)cc2)=N[C@@]1(CCS(=O)(=O)c1ccccc1)C(=O)O	0.746	-1.98	-0.266	0.461	-0.331	-0.15	-0.156	-0.246	0.703	-0.553
COCCOC(=O)N1C(=O)[C@@]2(c3ccccc31)[C@H](C(=O)Nc1nc3ccccc3s1)[C@H]1C(=O)O[C@H](c3ccccc3)[C@H](c3ccccc3)N1[C@@H]2c1ccccc1OCCO	1.41	-1.83	0.146	1.51	0.476	-0.0685	-0.225	0.36	0.429	1.72
COC(=O)Cn1c(C(=O)N(C)C)cc2c1C[C@H]1CN(C(=O)c3ccccc3)[C@@](Cc3ccccc3)(C(=O)OC)[C@@H]21	-1.8	-0.0967	0.103	0.371	-0.198	0.0077	0.253	-0.354	-0.878	0.195
O=C/C=C/c1ccc(-c2ccccc2)cc1	-1.06	0.861	0.435	-0.501	-0.524	-0.129	-0.341	-0.739	-0.0833	0.27
COC(=O)[C@@]1(Cc2ccc(F)cc2)[C@H]2c3cc(C(=O)N4CCCC4)n(C[C@H](O)CO)c3C[C@H]2CN1C(=O)c1ccccc1	0.0716	-0.948	-0.358	2.69	1.27	0.429	1.41	2.28	2.35	0.185
COc1cc(Cc2cc3c(c(-c4ccccc4)n2)[Si](C(C)C)(C(C)C)OC3)cc(OC)c1OC	-1.82	0.385	0.363	-0.651	-0.0062	-0.175	0.915	-0.359	-0.181	1.34
CCOC(=O)C1=C[C@@H](C(C)(C)C)N(S(=O)(=O)c2ccc(C)cc2)[C@H]1c1ccc(OC)cc1	1.34	-2.36	0.535	1.49	0.577	0.0279	0.216	-0.397	1.97	1.14
CO[C@H]1O[C@H](CO)[C@@H](OC(=O)Nc2cccc(F)c2)[C@H](OC(=O)c2cc3ccccc3[nH]2)[C@H]1OC(=O)c1cc2ccccc2[nH]1	0.177	-2.25	0.0416	0.681	0.0008	-0.232	-0.138	-0.158	-0.009	0.698
C=C[C@H](C)[C@@H](OC(=O)Nc1ccc(SC)cc1)c1ccc(OCCO)cc1	1.3	-0.931	-0.396	0.19	0.601	-0.0792	-0.0643	0.958	0.248	0.438
CCCN1C(=O)[C@@]2(c3ccc([N+](=O)[O-])cc3)CC(=O)N(C3CCCCC3)[C@@H]2c2ccc(CO)cc21	0.202	-0.136	0.445	-0.0766	-0.567	-0.18	-0.225	-0.0165	-0.349	-0.171
C=CCOC(=O)[C@@H]1[C@H]2C(=O)O[C@H](c3ccccc3)[C@H](c3ccccc3)N2[C@H](c2ccc(OCCOC(=O)[C@@H]3C[C@@H]4C(=O)N[C@@H](CC(C)C)C(=O)N4[C@@H]3c3ccc(O)cc3)cc2)[C@@]12C(=O)Nc1ccc(I)cc12	1.39	-0.432	1.26	0.751	0.289	-0.263	-0.0793	1.12	-0.107	1.44
COC(=O)C(CC#Cc1ccc2c(c1)[C@]1(C(=O)N2)[C@H](C(=O)N2CCCCCCC2)[C@H]2C(=O)O[C@H](c3ccccc3)[C@H](c3ccccc3)N2[C@@H]1c1ccc(OCCO)cc1)C(=O)OC	1.55	-1.57	1.76	3.07	1.68	1.63	3.53	3.7	6.05	4.36
